Source: PubChem BioAssay (NCI)
This is part of a sample that, as a whole, favours compounds with a hit. Of some 83,000 tested, about 20% had one in any assay.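 Interpretation: 100, growth as untreated; towards 0, rising growth inhibition; 0, no net growth; 0 to -100, cell death. Compounds scoring below 10 were considered active.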 Values without a mark were called inactive. The source made the active and inactive calls.

System: SN12C renal
Assay: NCI-60 one-dose screen, 48 h (100 = growth as untreated, 0 = no growth, -100 = all killed)
Settings: 10 µM unless noted

| SMILES | growth |
| --- | --- |
| NC(=O)CNc1ccc([As]=[As]c2ccc(NCC(N)=O)cc2)cc1 (configuration not stated) | 34% |
| C/C(=C\c1ccn(-c2ccc(N)cc2)n1)[C@@H]1C[C@@H]2O[C@]2(C)CCC[C@H](C)[C@H](O)[C@@H](C)C(=O)C(C)(C)[C@@H](O)CC(=O)O1 | 39.6% |
| CC1(C)N=C(N)N=C(N)N1c1ccc(OCCCNC(=O)Nc2ccc(S(=O)(=O)F)cc2)c(Cl)c1 | 23.8% |
| c1ccc(COc2ccc3[nH]cc(CCN(Cc4ccccc4)Cc4ccccc4)c3c2)cc1 | 86.3% |
| O=[As](O)(O)c1ccccc1[As](=O)(O)O | 110% |
| C1CCC([PH+](C2CCCCC2)C2CCCCC2[PH+](C2CCCCC2)C2CCCCC2)CC1.[Au].[CH-]1CCCCC1CC1CCCC[N-]1 (configuration not stated) | -32% (active) |
| CCCC(=O)O[C@@H]1C[C@H]2C[C@@H](O[C@@H]3O[C@@H](C)[C@@H](O)[C@@H](O)[C@H]3OC)C[C@@H](C[C@@H](C)/C=C/C=C\C[C@@H]3O[C@@H](C[C@@H]3C)[C@@H](O)C[C@H]3C[C@@]1(O)C(=O)O3)O2 | 58.7% |
| CC[S][Hg][Cl] | 105% |
| COc1cccc2c1c(C(=O)c1ccco1)cn2Cc1ccc(F)cc1 | 72.4% |
| CC(=O)c1ccc(C(=O)NCC2CCC3(CC2)OOC2(CCCCC2)OO3)cc1 | 78% |
| O=C(N/N=C/c1ccc(N(CCCl)CCCl)cc1)c1cccc2ccccc12 | 73.8% |
| O=C(CCCCCNC1=CC(=O)c2ccccc2C1=O)NCCC[Te]c1ccccc1 | -8.47% (active) |
